The results in this text go back to PubChem BioAssay (Tox21).

Molecules are shown by their SMILES. Records with an inconclusive call do not appear. Where a call stands in place of a potency, no number is given. The source made the active and inactive calls. Calls come from the whole dose curve; as a rule, active = well fitted cell-killing curve with a large enough effect in the repeat runs; inconclusive = weak or mixed curves, or effect the other way; inactive = no such curve, though single readings can be large or run the other way. Starred links: 1 amine or outer side, 2 acyl side, 3 side chain; linkers in the order of their positions; H or OH if unused. Positions of bridges follow the written chain, without caps; N, C: chain ends. Non-standard residues stand in square brackets, D forms with d. Residues, ends and D or L forms follow the SMILES beside them. ξ: configuration not given here. *: point of attachment. X5 = NC1=N[C@@H]([C@H](N[*:1])C(=O)[*:2])C[C@H](O)N1; ΔAla(Z-3-ureido) = NC(=O)N/C=C(\N)C(=O)O; d(aThr) = C[C@@H](O)[C@@H](N)C(=O)O; ξThr(3R) = C[C@@H](O)C(N)C(=O)O; β3hOrn = NCCC[C@H](N)CC(=O)*; X3 = CC[C@@H](C)CCCCC(=O)*; X2 = CC[C@H](C)CCCCC(=O)*; dDab = NCC[C@@H](N)C(=O)O; Dab = NCC[C@H](N)C(=O)O; Dap = NC[C@H](N)C(=O)O
Potency is the fitted concentration of half-maximal effect.

The experiment in a line: qHTS assay to identify small molecule antagonists of the thyroid receptor (TR) signaling pathway - cell viability counter screen (AID 743064). Note: nearly all actives have a fitted effect of over 50% in size. The following applies: GH3.TRE-Luc viability, CellTiter-Fluor, 24 h; series mostly up to 70.3 µM. An excerpt:
National Center for Advancing Translational Sciences [NCATS]
NIH Chemical Genomics Center [NCGC]
U.S. Environmental Protection Agency [EPA]
National Institutes of Environmental Health Sciences [NIEHS]
National Toxicology Program [NTP]
U.S. Food and Drug Administration [FDA]
Thyroid receptor (TR), a nuclear hormone receptor, plays an important role in development, proliferation, differentiation, metabolism, brain function, and cardiovascular system. […] To profile the Tox21 10K compound library in TR signaling, a cell-based GH3-TRE-Luc assay (GH3.TRE-Luc cell line, developed by the laboratory of Dr. Albertinka J. Murk, Wageningen University) was used to measure the inhibition of TR. GH3 (rat pituitary tumor) cells stably expressing a TR activity sensor consisting of two TR response elements and a luciferase reporter gene. The cytotoxicity of the Tox21 compound library against the GH3.TRE-Luc cell line was tested in parallel by measuring the cell viability using CellTiter-Fluor assay (Promega, Madison, WI) in the same wells.
Tox21 Assay Protocol Summary:
GH3.TRE-Luc cells were dispensed at 1500 cells/4 uL/well into 1536-well white solid bottom plates using a Multidrop Combi dispenser (Thermo Fisher Scientific Inc., Waltham, MA). After the assay plates were incubated at 37 C for 4 hours, 23 nL of library compound or DMSO controls was transferred to the assay plates by a pintool station (Kalypsys, San Diego, CA), followed by addition of 1 ul of T3 (1 nM, final concentration in the wells) to stimulate TR transactivation. The assay plates were incubated at 37 C for 23.5 h, and then 1 uL of CellTiter-Fluor reagent (Promega, Madision, WI) of measuring cytotoxicity was added to each well using a Bioraptr Flying Reagent Dispenser (FRD) workstation (Beckman Coulter, Indianapolis, IN, USA). The plates were incubated at 37C and 5% CO2 for additional 30 min, and fluorescence intensity was measured by a ViewLux plate reader (PerkinElmer, Shelton, CT).
(In general: qHTS replaces the single test concentration by a dilution series.)
Turning to `COC(=O)[C@H]1[C@H]2C[C@@H]3c4[nH]c5cc(OC)ccc5c4CCN3C[C@H]2C[C@@H](OC(=O)/C=C/c2cc(OC)c(OC)c(OC)c2)[C@@H]1OC`, the Potency entry is “inactive”.

On to `C[C@H](O)[C@H](O)[C@H]1CNc2nc(N)[nH]c(=O)c2N1`, for which the Potency result was “inactive”.

For `O=C(OCCO)c1ccccc1O`, the Potency entry was “inactive”.

Consider `CN(C(=O)CO)c1c(I)c(C(=O)NCC(O)CO)c(I)c(C(=O)NCC(O)CO)c1I` (stereo not given), for which the Potency result was “inactive”.

On to `C[C@@](Cc1ccc(O)c(O)c1)(NN)C(=O)O`, for which the Potency entry was “inactive”.

Turning to `CC(C)CCCC(C)NC(C)C` (stereo not given), the Potency entry was “inactive”.

Consider `C=C[C@]1(C)C[C@@H](OC(=O)CO)[C@]2(C)[C@H](C)CC[C@]3(CCC(=O)[C@H]32)[C@@H](C)[C@@H]1O`, for which the Potency result is “inactive”.

As for `CC#CCC(C)[C@H](O)/C=C/[C@@H]1[C@H]2C/C(=C/CCCC(=O)O)C[C@H]2C[C@H]1O` (stereo not given in full), the Potency result is “inactive”.

With `CCCCCCCCCCCCCCCCCCOP(=O)([O-])OC1CC[N+](C)(C)CC1`, the Potency result was “inactive”.

On to `C[C@@H]1C/C=C/C=C/C=C/C=C/[C@H](O[C@@H]2O[C@H](C)[C@@H](O)[C@H](N)[C@@H]2O)C[C@@H]2O[C@](O)(C[C@@H](O)C[C@H]3O[C@@H]3/C=C/C(=O)O1)C[C@H](O)[C@H]2C(=O)O`, for which the Potency entry was “inactive”.

Turning to `COc1cc([C@@H]2c3cc4c(cc3C(O[C@@H]3O[C@@H]5COC(c6cccs6)O[C@H]5[C@H](O)[C@H]3O)C3COC(=O)[C@@H]32)OCO4)cc(OC)c1O` (stereo not given in full), the Potency was 2.37 µM (active).

For `CC[C@H](C)CCCCC(=O)N[C@@H](CCN)C(=O)N[C@H](C(=O)N[C@@H](CCN)C(=O)N[C@H]1CCNC(=O)[C@@H]([C@H](C)O)NC(=O)[C@H](CCN)NC(=O)[C@H](CCN)NC(=O)[C@H](CC(C)C)NC(=O)[C@@H](CC(C)C)NC(=O)[C@H](CCN)NC1=O)[C@@H](C)O` (X2-[Dab]T[Dab][Dab][Dab][dL]L[Dab][Dab][dT]; lactam 4-C), the Potency result is “inactive”.

For `Cc1ccc(/C(=C\CN2CCCC2)c2cccc(/C=C/C(=O)O)n2)cc1`, the Potency result is “inactive”.

For `CC(C)C(=O)OCC(=O)[C@@]12O[C@H](C3CCCCC3)O[C@@H]1C[C@H]1[C@@H]3CCC4=CC(=O)C=C[C@]4(C)[C@H]3[C@@H](O)C[C@@]12C`, the Potency is 18.8 µM (active).

In the case of `CCCCCCCN(CC)CCCC(O)c1ccc(NS(C)(=O)=O)cc1` (stereo not given), the Potency is 23.7 µM (active).

On to `C[C@]12C=CC(=O)C=C1CC[C@@H]1[C@@H]2[C@@H](O)C[C@@]2(C)[C@H]1CC[C@]2(O)C(=O)COC(=O)CCC(=O)O`, for which the Potency result was “inactive”.

As to `COc1ccc(C(=O)CCC(=O)O)c2ccccc12`, the Potency entry is “inactive”.

As to `CCC(C)(C)OC(=O)N[C@@H](Cc1c[nH]c2ccccc12)C(=O)N[C@@H](CCSC)C(=O)N[C@@H](CC(=O)O)C(=O)N[C@@H](Cc1ccccc1)C(N)=O`, the Potency result was “inactive”.

`NCCC[C@H](N)CC(=O)N[C@H]1CNC(=O)[C@H]([C@H]2C[C@H](O)NC(N)=N2)NC(=O)/C(=C/NC(N)=O)NC(=O)[C@H](CO)NC(=O)[C@H](CO)NC1=O` (β3hOrn-[Dap]SS[ΔAla(Z-3-ureido)][X5]; lactam 1-C): the Potency entry is “inactive”.

Consider `O=C(O)c1cc(N=Nc2ccc(O)c(C(=O)O)c2)ccc1O`, for which the Potency entry was “inactive”.

`CC[C@@H](C)CCCCC(=O)N[C@H](CCN)C(=O)N[C@@H](C(=O)N[C@H](CCN)C(=O)N[C@@H]1CCNC(=O)C([C@@H](C)O)NC(=O)[C@@H](CCN)NC(=O)[C@@H](CCN)NC(=O)[C@@H](CC(C)C)NC(=O)[C@@H](Cc2ccccc2)NC(=O)[C@@H](CCN)NC1=O)[C@@H](C)O` (stereo partly drawn) (X3-[dDab][d(aThr)][dDab][dDab][dDab][dF][dL][dDab][dDab][ξThr(3R)]; lactam 4-C): the Potency entry is “inactive”.

For the compound `CCC(=O)OCC(=O)[C@@]1(OC(=O)CC)[C@H](C)C[C@H]2[C@@H]3CCC4=CC(=O)C=C[C@]4(C)[C@@]3(F)[C@@H](O)C[C@@]21C`, the Potency entry is “inactive”.

In the case of `O=C(O)[C@H](CC(=O)N1C[C@H]2CCCC[C@H]2C1)Cc1ccccc1`, the Potency entry was “inactive”.

For the compound `NC(=O)OC[C@@H]1[C@H](NC(=O)/C(=N\OCC(=O)O)c2csc(N)n2)C(=O)N1S(=O)(=O)O`, the Potency result is “inactive”.

`O=C(O)[C@@H](O)[C@H](O)[C@H](O)[C@@H](O)C(=O)O` (tested in a mixture with another compound): the Potency entry is “inactive”.

As to `C#C[C@]1(O)CC[C@H]2[C@@H]3CCC4=C/C(=N/O)CC[C@@H]4[C@H]3CC[C@@]21CC`, the Potency is 29.8 µM (active).

As for `CN=C1C=CC(=C(c2ccc(N(C)C)cc2)c2ccc(N(C)C)cc2)C=C1`, the Potency was 3.35 µM (active).

Take `CC(=O)N[C@@H](C=O)[C@@H](O)[C@H](O)[C@H](O)CO`: the Potency entry is “inactive”.

Take `CC(C)CN(C[C@@H](OP(=O)(O)O)[C@H](Cc1ccccc1)NC(=O)O[C@H]1CCOC1)S(=O)(=O)c1ccc(N)cc1`: the Potency entry is “inactive”.

Turning to `COc1ccc(C[C@H](N)C(=O)N[C@H]2[C@@H](O)[C@H](n3cnc4c(N(C)C)ncnc43)O[C@@H]2CO)cc1`, the Potency is 11.9 µM (active).

As to `O=c1oc2cc(O)ccc2s1`, the Potency entry was “inactive”.

With `CC1CCC(NC(=O)N(CCCl)N=O)CC1` (stereo not given), the Potency entry was “inactive”.

As to `COc1cc(S(C)=O)ccc1-c1nc2ncccc2[nH]1` (stereo not given), the Potency result was “inactive”.

`CCOC(=O)c1c[nH]c2cc(OCC(C)C)c(OCC(C)C)cc2c1=O`: the Potency entry is “inactive”.

For the compound `CCCCC(O)c1ccccc1` (stereo not given), the Potency result was “inactive”.

Turning to `CC[C@H]1NC(=O)[C@@H](NC(=O)c2ncccc2O)[C@@H](C)OC(=O)[C@H](c2ccccc2)NC(=O)[C@@H]2CC(=O)CCN2C(=O)[C@H](Cc2ccccc2)N(C)C(=O)[C@@H]2CCCN2C1=O`, the Potency entry was “inactive”.

Regarding `OC[C@@H](O)C(O)[C@H](O)CO`, the Potency entry was “inactive”.

Regarding `CCOC(=O)Nc1ccc2c(c1)N(C(=O)CN(C)C)c1ccccc1CC2`, the Potency is 48.6 µM (active).

Regarding `O=[n+]1ccn([O-])c2ccccc21`, the Potency result was “inactive”.

Regarding `CC(=O)N[C@@H]1C(O[C@H]2O[C@H](C(=O)O)C(O)[C@H](O)[C@H]2O)[C@H](O)[C@@H](CO)O[C@H]1O[C@@H]1C(C(=O)O)O[C@@H](O[C@H]2[C@H](O)[C@@H](CO)OC(O)[C@@H]2NC(C)=O)[C@H](O)[C@H]1O` (stereo not given in full), the Potency entry was “inactive”.
